# Hits are enriched below; roughly 2.9% of the tested compounds scored in any of these assays.
# S1P4 agonist = agonists of human S1P4 receptor. S1P4-expressing cell line, agonist reporter assay. activation, % at 4.98 µM. 220,000 tested, 0.35% active. O95977; in the data active = activation above about 11%;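 also: 0% = DMSO vehicle and 100% = reference agonist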
# HSF-1 act = increases HSF-1 driven luciferase reporter signal; NIH3T3-HGL HSF-1 luciferase reporter, MG132, 8 h; 100% = twice DMSO control signal; 300,000 tested, 1.7% active; AID 504408; activation, % at 9 µM;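 active = mean replicate activation of at least 50% with a set share of replicates each reaching 50%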;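 also: 0% = median of the neutral control wells and 100% = twice that signal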
# Hsp70 activator = Hsp70 transcriptional activation, primary screen | HeLa Hsp70 promoter luciferase reporter, luminescence; scaled: vehicle 0, proteasome-inhibitor control 100% | activation, % at 10 µM | 200,000 tested, 0.04% active | AID 1203;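 active = activation above the mean across all tested compounds plus 3 SD, cutoff set per campaign, cut at about 5.5% in these data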;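 also: 100% = MG132 at 30 µM as the positive control and 0% = DMSO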
# S1P3 antag = blocks the human S1P3 receptor | Q99500 | CHO S1P3 NFAT-BLA reporter, FRET fluorescence, antagonist mode | inhibition, % at 4.98 µM | 170,000 tested, 0.27% active;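 active = inhibition above the plate cutoff, the mean inhibition of test wells on that plate plus 3 SD, cut at about 28% in these data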;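 also: cells challenged with S1P at its EC80 of 0.8 µM; blue over green emission ratio from cleaved BLA substrate after 4 h stimulation; 0% = S1P-stimulated wells and 100% = unstimulated DMSO-only wells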
# Target sequence (Q99500 whole entry, looked up): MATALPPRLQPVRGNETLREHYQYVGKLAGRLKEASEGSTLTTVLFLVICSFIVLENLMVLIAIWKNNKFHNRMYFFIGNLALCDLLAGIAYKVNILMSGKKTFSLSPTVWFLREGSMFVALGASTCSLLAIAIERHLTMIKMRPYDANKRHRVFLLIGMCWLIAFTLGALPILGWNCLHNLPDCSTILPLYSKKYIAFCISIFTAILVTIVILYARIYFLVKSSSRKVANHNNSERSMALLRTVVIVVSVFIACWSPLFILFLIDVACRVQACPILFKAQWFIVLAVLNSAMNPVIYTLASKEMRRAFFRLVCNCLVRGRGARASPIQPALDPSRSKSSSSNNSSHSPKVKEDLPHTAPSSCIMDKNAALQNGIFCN
# S1P4 antag = blocks the human S1P4 receptor; S1P4-expressing cells, antagonist mode, reporter read-out; inhibition, % at 4.98 µM; 220,000 tested, 0.26% active; in the data active = inhibition above about 29%;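 also: 0% = wells stimulated with agonist and 100% = vehicle wells without agonist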
# HSF1 inh = HSF1 inhibition | activity change, negative = inhibition, % at 7.5 µM (by protocol) | 300,000 tested, 0.77% active | NIH3T3-HGL HSE-luciferase, MG132-induced, luminescence 8 h; stronger effect = lower value;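 active = more than half of replicate wells show activity change below -50%, luminescence cut by over half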;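 also: luciferase reports HSF-1 transcriptional activity via heat shock element; 0% = median of DMSO wells and -100% = zero luminescence signal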
# * hit, by the source's call; x = no result shown.
SMILES,S1P4 agonist,HSF-1 act,Hsp70 activator,S1P3 antag,S1P4 antag,HSF1 inh
Cc1cc(C(C)(C)C)oc1C(=O)N(CC(=O)NC1CCCC1)c1ccc(F)cc1,3.2,17.9,-0.3,x,-10.5,-2.3
Cc1c(NC(=O)COC(=O)CCc2c[nH]c3ccccc23)c(=O)n(-c2ccccc2)n1C,x,-14.2,x,x,x,-2.2
CCn1c(N)c(C(=O)NCc2cccnc2)sc1=S,1.4,-7.2,-0.2,54.2*,-27.8,5.1
O=C(NC(O)C(=O)c1ccccc1)c1ccc(F)cc1 (stereo not given),x,10.9,x,x,x,1.4
Cc1ccc(Cn2nc(C)c(NC(=O)CCCn3nc([N+](=O)[O-])c(Cl)c3C)c2C)cc1,-0.7,36.6,-0.3,-1.1,-1.4,13.6
Cc1ccc(C(NC(=O)/C=C\c2ccc3c(c2)OCO3)C(=O)Nc2ccc3c(c2)OCO3)cc1 (stereo not given),-0.4,99.0*,-0.2,1.2,-12.4,39.0
Cc1ccc(S(N)(=O)=O)cc1NC(=O)C(c1ccccc1)c1ccccc1,x,14.2,x,x,x,-1.0
O=c1[nH]c(Nc2ccccc2Cl)cc2ccccc12,x,61.2*,x,x,x,31.4
CCOC(=O)N1CCC(NC(=O)CN2C(=O)CSc3ncccc32)CC1,-1.0,24.0,-0.2,-16.0,-8.8,2.2
COc1ccccc1NC1=C(NC(C)=O)C(=O)c2ccccc2C1=O,0.5,9.6,-0.4,-6.9,-3.6,7.0
COc1ccc(CN(C(C)=O)c2ccccc2C(=O)O)cc1,1.1,-4.4,x,3.3,-11.0,-5.7
CCn1c(CSc2nc3ccccc3s2)nc2ccccc21,-1.1,75.7*,0.0,x,-5.8,58.3
O=C(/C=C/c1ccco1)Nc1sc2c(c1C(=O)O)CCC2,-0.5,4.7,-0.1,x,-15.5,20.4
CC1=C(C(=O)OC(C)C)C(c2ccc(Cl)cc2)n2c(s/c(=C\c3ccc(OCC(=O)O)cc3)c2=O)=N1 (stereo not given),x,-13.8,x,x,x,-5.1
CN(C)C(CNC(=O)CCC(=O)c1ccc(Br)cc1)c1ccccc1 (stereo not given),x,62.7*,x,x,x,26.4
CC(C)c1ccc(NC(=O)C(c2ccccc2)N2CC(=O)Nc3ccccc32)cc1 (stereo not given),0.4,-46.8,0.3,-26.4,1.5,-32.7
O=[N+]([O-])c1ccc2c(c1)nc1n2CCN(C2CCCCC2)C1,0.6,53.5*,0.7,8.6,11.3,22.0
CN(C)C(=C(C#N)C#N)N1CCN(c2ccc(Cl)cc2)CC1,0.7,-7.6,0.1,-17.0,-12.2,-11.2
Cc1cc(C(=O)COC(=O)c2cccnc2Cl)c(C)n1CC1CCCO1 (stereo not given),0.6,-81.5,0.3,7.0,-0.9,-76.9*
O=C(c1cc(COc2ccc(F)cc2Cl)on1)N1CC2C[C@@H]3CC1C[C@H](C2)C3,x,48.7,x,x,x,36.6
CC(N1CCOC1=O)S(=O)(=O)c1ccccc1 (stereo not given),1.2,-80.9,-0.1,x,-10.8,-76.4*
Cc1cccc(OCC(=O)O/N=C(\N)c2ccc(Br)cc2)c1,-0.1,12.9,x,9.4,8.4,3.8
CCCCc1ccc(NC(=O)C2CCCO2)cc1 (stereo not given),0.0,62.6*,0.2,7.1,-2.5,18.7
O=C(Nc1cc(Cl)ccc1N1CCCC1)C1=NN(c2ccccc2)C(=O)CC1,x,-6.0,x,x,x,-0.5
NC(=O)c1c(NC(=O)c2cccs2)sc2c1CCCCCC2,-0.4,11.1,-0.1,54.4*,-19.8,21.5
SMILES,S1P4 agonist,HSF-1 act,Hsp70 activator,S1P3 antag,S1P4 antag,HSF1 inh
CCN1CCN(c2cc(C)c3cc(NC(=O)c4cccnc4Cl)ccc3n2)CC1,0.9,2.7,-0.1,x,-8.1,-3.5
Cc1ccc(SCCC(=O)Nc2cccc(N(C)S(C)(=O)=O)c2)cc1,-4.2,16.2,-0.5,x,-6.6,11.3
Cn1c(CCNC(=O)c2cccs2)nnc1SCC(=O)Nc1nc(-c2ccccc2)cs1,1.5,54.3*,-0.2,-2.5,-3.0,11.4
O=C(O)COc1ccccc1/C=N/NC(=O)c1ccc2c(c1)OCCO2,x,-66.9,x,x,x,-59.8*
O=C(COc1ccc(Cl)cc1)Nc1cccc(-c2ccc(N3CCOCC3)nn2)c1,x,55.3*,x,x,x,32.3
Cc1ccc(Cn2ncc3c(N4CCN(C)CC4)ncnc32)cc1,2.0,-81.1,0.0,-13.5,-5.5,-74.6*

# From PubChem BioAssay
